The source of these data is PMC4336329 (PLoS ONE, 2015).

In all, about 310,000 compounds went through this assay and about 14,000 (4.5%) showed an effect of 50% or more. The effect is printed as a negative number. The list comes from a sample in which strong results are over-represented; it also holds similar structures and randomly drawn compounds.
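Also: peak tail current of the secondary pulse compared with the same well before compound.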

This assay deals with human ether-à-go-go-related gene (hERG) potassium channel (human, UniProt Q12809). Briefly: primary screen, population patch clamp on CHO cells stably expressing hERG; higher = less effect of the substance. Here is the method: Briefly, Chinese hamster ovary (CHO) cells stably expressing the hERG channel were dislodged from tissue culture flasks and dispensed into PPC plates. […] During the recording, background leak currents were estimated by a 100 ms step to -80 mV from an initial holding potential of -70 mV and subtracted from the subsequent current measurement. The campaign was conducted in two phases using slight differences in recording protocol. In the first phase, the initial voltage pulse used a 100 ms step to -30 mV from a holding potential of -70 mV, a 2 s conditioning step to +25 mV, and a 2 s test step to -30 mV. During the second phase of the screen, the potential during the conditioning step was raised to +45 mV. In both phases of the campaign, a secondary voltage pulse was applied using the same parameters as the second phase initial pulse. The initial and secondary pulses were applied in the absence of compound, and upon application of 1 μM and 10 μM test concentrations. […]
human ether-à-go-go-related gene (hERG) potassium channel, sequence (Q12809 whole entry, looked up): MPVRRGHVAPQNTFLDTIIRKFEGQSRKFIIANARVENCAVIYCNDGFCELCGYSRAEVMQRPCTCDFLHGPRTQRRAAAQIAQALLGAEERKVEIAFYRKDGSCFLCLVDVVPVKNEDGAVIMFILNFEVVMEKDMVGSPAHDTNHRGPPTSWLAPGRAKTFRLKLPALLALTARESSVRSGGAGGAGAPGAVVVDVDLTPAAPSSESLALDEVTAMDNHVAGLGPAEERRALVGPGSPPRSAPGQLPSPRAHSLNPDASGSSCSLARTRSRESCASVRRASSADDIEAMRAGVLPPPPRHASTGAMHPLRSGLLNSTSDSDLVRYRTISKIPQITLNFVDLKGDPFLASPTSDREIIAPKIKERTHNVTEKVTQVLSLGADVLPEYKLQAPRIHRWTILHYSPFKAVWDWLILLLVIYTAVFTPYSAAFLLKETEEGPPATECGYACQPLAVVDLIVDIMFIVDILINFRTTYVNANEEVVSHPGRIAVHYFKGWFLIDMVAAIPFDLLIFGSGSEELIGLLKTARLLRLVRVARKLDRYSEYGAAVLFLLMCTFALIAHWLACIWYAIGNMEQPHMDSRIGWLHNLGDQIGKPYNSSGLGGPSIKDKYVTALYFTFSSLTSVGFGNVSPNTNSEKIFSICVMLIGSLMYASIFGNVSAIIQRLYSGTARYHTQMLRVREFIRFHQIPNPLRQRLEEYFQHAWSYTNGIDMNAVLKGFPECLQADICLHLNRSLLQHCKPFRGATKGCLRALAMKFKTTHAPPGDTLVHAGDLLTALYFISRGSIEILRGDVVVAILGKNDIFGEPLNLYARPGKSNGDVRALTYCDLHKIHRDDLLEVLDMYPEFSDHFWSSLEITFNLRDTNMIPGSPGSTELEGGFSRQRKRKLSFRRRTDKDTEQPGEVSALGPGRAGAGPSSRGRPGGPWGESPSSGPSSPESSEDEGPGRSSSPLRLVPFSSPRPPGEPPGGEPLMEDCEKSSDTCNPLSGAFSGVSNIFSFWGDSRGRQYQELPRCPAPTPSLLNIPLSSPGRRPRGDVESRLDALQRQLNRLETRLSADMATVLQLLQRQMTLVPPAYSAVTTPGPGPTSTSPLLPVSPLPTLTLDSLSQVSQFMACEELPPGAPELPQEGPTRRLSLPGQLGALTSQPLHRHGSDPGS
On to `CCNc1nc(NC(C)C)nc(N(C#N)CCOc2ccccc2)n1`, for which the “hERG current change (%, negative = inhibition) at 10uM” value is -26%. For `CS(=O)(=O)Nc1ccc(C(=O)NCc2ccccn2)cc1` the value was 0.863%; for `O=C(CN1CCOc2ccccc21)N1CCC(Cc2ccccc2)CC1`, -26.3%; for `CN(c1ccc(C(=O)N2CCOCC2)cc1)S(=O)(=O)c1cccs1`, 29%.

On to `CCc1nn(C(C)C(=O)NCCN2CCCCCC2)c(=O)c2cc3occc3n12` (stereo not shown), for which the “hERG current change (%, negative = inhibition) at 10uM” value is given as 6.27%. Turning to `CCc1ccc(-c2csc(NC(=O)c3cccnc3)n2)cc1`, the “hERG current change (%, negative = inhibition) at 10uM” value came out at -3.93%. Take `OCCC1CN(Cc2cccn2-c2nccs2)CCN1Cc1ccc(F)c(F)c1` (stereo not shown): the “hERG current change (%, negative = inhibition) at 10uM” value is -80.7%. As for `CCCn1nnnc1SCC(=O)Nc1cccc(NC(=O)c2ccco2)c1`, the figure is -34.8%; as for `CCCCCNC(=O)C1c2ccccc2Oc2ccccc21`, 2.44%. As for `Cc1cc(N2CCN(C)CC2)nc(-c2ccccc2O)n1`, the figure is -41.9%; as for `CCCn1nc(C(=O)NCCc2ccc(S(N)(=O)=O)cc2)c2ccccc2c1=O`, -15.8%. As for `CC(=O)NCCc1nc2cc(NC(=O)COc3ccc(C)cc3)ccc2n1C`, the figure is 14.2%; as for `O=C(NCc1nc2ccccc2[nH]1)C1=C[C@H](c2ccc(Br)cc2)C[C@H](OCc2ccc(CO)cc2)O1`, 3.89%; as for `O=C1N=C(N2CCCC2)S/C1=C\c1cn[nH]c1-c1ccccc1`, -4.48%. For `CCOc1nc2cnccc2n(CC(=O)Nc2ccccc2F)c1=O`, the “hERG current change (%, negative = inhibition) at 10uM” value is 26.4%. For `CC1=CC(C/C(C)=C/COc2ccc3ccc(=O)oc3c2)OC1=O` (stereo not shown) the value was 2.36%. As for `COCCn1c(=O)c2c(nc3n2CCCN3CCc2ccccc2)n(C)c1=O`, the figure is -31.2%; as for `CN1CCC(OC(=O)c2ccccc2Cl)CC1.Cl`, 0.522%; as for `CC1CCC(C(C)C)C(OC(=O)Cn2c(-c3ccccc3)[n+](C)c3ccccc32)C1.[Cl-]` (stereo not shown), -77.3%. For `Cc1ccc(C)c(N2CCN(C(=O)CCS(=O)(=O)c3ccc4c(c3)oc(=O)n4C)CC2)c1` the value was -48.6%.

In the case of `COCCNc1nc(SC)nc2sc3c(c12)CCN(C)C3`, the “hERG current change (%, negative = inhibition) at 10uM” value was -71.2%. For `CCn1c(N2CCN(CC(=O)c3c(C)n(C)c4ccc(OC)cc34)CC2)nc2c1c(=O)[nH]c(=O)n2C` the value was 3.19%; for `CCOc1cc(N2CCOCC2)c(OCC)cc1NC(=O)CN1C(=O)NC(CC(C)C)C1=O` (stereo not shown), -70.4%; for `CC(=O)c1ccc(N2CCN(C(=O)C3CCN(S(=O)(=O)c4ccc(F)cc4)CC3)CC2)cc1`, -52.6%. Take `Cc1cc(N2CCOCC2)n2ncc(-c3ccccc3)c2n1`: the “hERG current change (%, negative = inhibition) at 10uM” value is reported as -18.5%. `COc1ccccc1COCC(O)CNCC1(N2CCCCC2)CCCCC1.O=C(O)C(=O)O` (stereo not shown): the “hERG current change (%, negative = inhibition) at 10uM” value turned out to be -30.9%. As for `O=C(C[n+]1ccccc1)N1CCCc2ccccc21.[Cl-]`, the figure is 18.3%; as for `Cc1cccc(N2CCN(CC(=O)NCc3ccc(Cl)cc3)CC2)c1C`, -29.2%. As for `Cc1cc(C)cc(OCC(=O)NNC(=O)CCN2C(=O)c3ccccc3C2=O)c1`, the figure is -14.8%; as for `Cc1ccsc1C(=O)N1CCCC(N(C)Cc2ccccc2)C1` (stereo not shown), -13.9%; as for `O=C(CSCc1ccccn1)Nc1ccccc1`, 1.85%. As for `O=c1[nH]cnc2c1cnn2Cc1ccccc1Cl`, the figure is 11.7%; as for `COc1ccc(-n2c(Cc3cccn3C)nnc2SCC(=O)Nc2ccccc2OC)cc1`, -38.5%; as for `COc1ccc(C(=O)N/C(=C\c2cccs2)C(=O)N2CCN(C)CC2)cc1OC`, -56.4%.

Take `O=C(NCc1cccnc1)/C(=C/c1ccc(Cl)cc1)NC(=O)c1ccccc1`: the “hERG current change (%, negative = inhibition) at 10uM” value was -68.5%.

Take `Cc1ccc(NC(=S)N(CCN(C)C)Cc2cc3cc(C)cc(C)c3[nH]c2=O)cc1`: the “hERG current change (%, negative = inhibition) at 10uM” value is on record as -7.41%. With `COc1ccc(/C=C/C(=O)NC(=S)NNC(=O)c2ccco2)cc1`, the “hERG current change (%, negative = inhibition) at 10uM” value is given as 13.8%.

As to `CN(C)c1ccc(NC(=O)CSc2nnc(-c3cccs3)n2Cc2ccco2)cc1`, the “hERG current change (%, negative = inhibition) at 10uM” value was -39.4%. For `CCOc1c(OC(C)=O)ccc(/C=C/c2ccc3cccc(OC(C)=O)c3n2)c1[N+](=O)[O-]` the value was -4.23%; for `COc1ccc(C2c3c(ncn(CCCO)c3=N)Oc3ccc4ccccc4c32)cc1` (stereo not shown), -33.9%; for `N#Cc1nc(COc2cccc(Cl)c2)oc1NCc1ccco1`, -16.8%. As for `CSc1ccccc1NC(=O)COc1ccc(Cl)cc1`, the figure is -17.5%; as for `O=C(NCCC(=O)N1CCC2(CC1)NCCc1[nH]cnc12)c1cccc(Br)c1`, 1.5%; as for `CCCCC1=CC2=CC(=O)C(C)(OC(=O)CC)C(=O)C2=CN1Cc1ccc2c(c1)OCO2` (stereo not shown), -55.3%. On to `Fc1ccccc1C1CCN(Cc2nc(CC3CC3)no2)C1` (stereo not shown), for which the “hERG current change (%, negative = inhibition) at 10uM” value was 2.1%. For `Cc1cc(C(=O)N(Cc2nnc(-c3ccc(Cl)cc3)o2)C(C)C)c2ccccc2n1` the value was -58.5%; for `O=C(Nc1cccnc1)c1ccc(N2CCOCC2)c([N+](=O)[O-])c1`, 21.7%; for `CCOC(=O)C(Sc1nnc(-c2ccncc2)o1)C(C)=O` (stereo not shown), 27.7%. For `Cc1ccc(CCNC(=O)CN2C(=O)COc3ccc(S(=O)(=O)N4CCC(C)CC4)cc32)cc1` the value was 8.66%; for `O=C(NC1CN2CCC1CC2)c1ccc(-c2ccc([N+](=O)[O-])cc2)o1` (stereo not shown), -64%; for `O=C(CSc1ncn[nH]1)Nc1ccc(S(=O)(=O)N2CCCC2)cc1`, 14.5%. Regarding `CCOC(Cn1cc(C)c(=O)[nH]c1=O)OCC`, the “hERG current change (%, negative = inhibition) at 10uM” value was -2.39%. For `CC(=O)Nc1ccc(NC(=O)C2CCCN(C(=O)c3ccc(Cl)cc3)C2)cc1` (stereo not shown) the value was 6.47%; for `COc1ccc(C(=O)C2CCCN(Cc3ccc(F)cc3F)C2)cc1F` (stereo not shown), -29.8%. Consider `COc1cc(CNc2ncc(-c3ccc(Cl)cc3)n2C)cc(OC)c1OC.O=C(O)C(=O)O`, for which the “hERG current change (%, negative = inhibition) at 10uM” value is on record as -66.9%. As for `COC(=O)C1=C(c2ccc(F)cc2OCc2ccccc2)C[C@@H]2CC[C@H]1N2C(=O)NCc1ccc(F)cc1`, the figure is -5.76%.

`COc1ccc(N2CCN(C(=O)CNC(=O)c3cccs3)CC2)cc1`: the “hERG current change (%, negative = inhibition) at 10uM” value is given as 10.9%. For the compound `O=C1CC2(CCCCC2)Oc2ccccc21`, the “hERG current change (%, negative = inhibition) at 10uM” value came out at 14.4%.

With `O=C(CSc1nnc2ccc(-c3ccc(F)cc3)nn12)N1CCCC1`, the “hERG current change (%, negative = inhibition) at 10uM” value is -13.5%. For `CCOC(=O)C1CCN(C(=O)Nc2ccc3c(c2)nc(C)n3C)CC1` the value was 0.694%; for `CC(C)CCNC(=O)C12CN(Cc3ccccc3)CC1C(c1cccc([N+](=O)[O-])c1)=NO2` (stereo not shown), -32.9%; for `O=C1CC2(CCN(C(=O)c3ccc(Br)cc3)CC2)Oc2ccccc21`, -73.5%.

Take `COc1ccccc1CNCC(=O)Nc1ccc(N2CCOCC2)cc1.O=C(O)C(=O)O`: the “hERG current change (%, negative = inhibition) at 10uM” value is 1.57%. As for `NS(=O)(=O)c1ccc(CCNC(=O)CCc2nc3sc4c(c3c(=O)[nH]2)CCCC4)cc1`, the figure is 17.6%.
